Reference: PubChem BioAssay AID1745850 (National Center for Advancing Translational Sciences (NCATS), 2022)
The whole screen tested about 2,100 compounds, of which about 260 (12%) were called active. Roughly 58% stayed inconclusive and do not appear here. Calls follow the shape of the dose curve; as a rule, active = well fitted cell-killing curve with a large enough effect; inconclusive = small, poorly fitted or top-dose-only effect, or effect the other way; inactive = flat fitted curve, though single readings scatter. Some of the results follow. Where a call stands in place of a potency, no number is given.

Assay: Viability Counterscreen for Confirmatory qHTS for Inhibitors of ATXN expression; also: nearly all actives have a fitted effect of over 50% in size
Conditions: HEK-293 ATXN2-luc cells viability, CellTiter-Fluor, 24 h
Procedure, shortened: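 Cells with an ATXN2-luciferase reporter were dosed in a dilution series for 24 h at 37 degrees C. Viability was read first with Gly-Phe-AFC at 25 uM final (fluorescence, ex 405/em 540), then SteadyGlo luminescence. Medium-only wells defined 100% inhibition.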
Potency is read from the fitted curve at half-maximal effect.

SMILES	Potency
Cc1cc(C)n(-c2ccc(C(=O)N3CCN(S(=O)(=O)c4cccc(Br)c4)CC3)cc2)n1	inactive
COc1ccc(-c2n(CC(=O)OC3CC(C)CCC3C(C)C)c3ccccc3[n+]2C)cc1 (stereo unspecified)	10 µM (active)
Cc1ccc2nc(NNC(=O)c3ccc(S(=O)(=O)N4CCc5ccccc5C4)cc3)sc2c1	10 µM (active)
COc1ccc2nc(C)c3c(c2c1)OC(C(C)(Cl)Br)C3 (stereo unspecified)	inactive
CCOC(=O)[C@H]1[C@H]2COc3ccc(OC)cc3[C@@H]2N2C(=O)c3cc(OC)c(OC)cc3NC(=O)[C@@]12C	inactive
NC(N)=N/N=C/c1ccc2cccc(OCc3ccccc3)c2n1	15.8 µM (active)
COc1ccccc1NS(=O)(=O)c1cccc(C(=O)N/N=C/c2ccc([N+](=O)[O-])o2)c1	15.8 µM (active)
CN(C)CCNc1ncnc2c1sc1nc(N3CCCC3)c3c(c12)CC(C)(C)OC3	25.1 µM (active)
COc1ccc(C2CC(c3cccc(Br)c3)=NN2c2ccc(S(N)(=O)=O)cc2)cc1 (stereo unspecified)	inactive
Cc1nc(-c2ccc(Cl)cc2)sc1C(=O)NN	inactive
Cc1cccc(OCCCC(=O)Nc2nc3ccccc3[nH]2)c1	inactive
O=[N+]([O-])c1ccc(O)c(/C=N/Nc2ccccn2)c1	10 µM (active)
O=S(=O)(c1ccc2nc(COc3ccc(Cl)cc3Cl)[nH]c2c1)N1CCOCC1	inactive
CC(C)(C)c1ccc(C(=O)N2CCCCCC2=O)cc1	inactive
CCOC(=O)C1CCN(c2ncnc3c2cnn3-c2ccc(Cl)cc2)CC1	inactive
O=C(CSc1nc2ncc(Cl)cc2[nH]1)Nc1cccc(F)c1	inactive
COc1cc(C(=O)OC(C)C(=O)N2CCc3ccccc3C2)ccc1OCC(=O)N1CCOCC1 (stereo unspecified)	inactive
O=c1c2c(nc3c(-c4cccc(Br)c4)c[nH]n13)CCCC2	12.6 µM (active)
CCn1c(C)cc(C(=O)CN2C(=O)c3ccccc3S2(=O)=O)c1C	inactive
CC(=O)c1ccc(C(=O)Nc2nnc(-c3ccc(Cl)cc3)o2)cc1	inactive
Cn1c(SCC(=O)N/N=C/c2ccc([N+](=O)[O-])s2)nnc1-c1ccc(Cl)cc1	11.2 µM (active)
OC1(c2ccc(Br)cc2)CCNCC1	inactive
O=C(Nc1cccc2ccccc12)OC1C=CS(=O)(=O)C1 (stereo unspecified)	inactive
Nc1cc2c3c(cccc3c1)C(=O)N(CCN1CCCC1)C2=O	22.4 µM (active)
COc1ccc(N=Cc2cc3c(cc2O)OC(N)=C(C#N)C3c2ccccc2)cc1 (stereo unspecified)	inactive
CCn1c2ccccc2c2cc(NC(=O)COC(=O)Cc3cn4ccsc4n3)ccc21	inactive

SMILES	Potency
CC(C)(C)c1ccc(NC(=O)N2CCCN(c3c(Cl)cncc3Cl)CC2)cc1	inactive
Cc1ccc(S(=O)(=O)NCC(=O)N/N=C/c2ccccc2O)cc1	inactive
COc1cc(N)ccc1Nc1c2ccccc2nc2ccccc12	31.6 µM (active)
Cc1cc(Cl)ccc1-c1cc2nc(NCCCN(C)C)n(C)c(=O)c2s1	inactive
COc1c(C)cccc1C(=O)Nc1ccc(N2CCN(C(=O)c3ccccc3C)CC2)cc1	25.1 µM (active)
COc1ccc(-c2c[n+]3c4n2CCCCC4=C(c2ccc(Br)cc2)C3)cc1	inactive
O=C(Nc1nccs1)c1cccc(N2C(=O)c3cccc4c([N+](=O)[O-])ccc(c34)C2=O)c1	inactive
O=C(N/N=C\c1cc(Cl)ccc1O)c1ccc(S(=O)(=O)N2CCCCC2)cc1	inactive
Cc1noc2ncnc(N3CCN(c4cccc(Cl)c4)CC3)c12	inactive
Cc1cc(N/N=C/c2ccccc2[N+](=O)[O-])nc(-n2nc(C)cc2C)n1	12.6 µM (active)
CC(C)CC(=O)NC(=S)NNC(=O)c1ccc(NC(=O)C2CCCCC2)cc1	inactive
OCCN1CCN(C(=S)c2ccc(-c3ccccc3)cc2)CC1	inactive
COc1ccc(OC)c(NC(=O)CSc2nnnn2-c2ccc3c(c2)OCO3)c1	inactive
Nc1ccn(C2OC(COP(=O)(O)O)C(O)C2O)c(=O)n1 (stereo unspecified)	inactive
CCC(=O)NC(c1ccc(Cl)cc1Cl)c1ccc2cccnc2c1O (stereo unspecified)	7.94 µM (active)
Nc1c(C(=O)NCc2ccc3c(c2)OCO3)c2nc3ccccc3nc2n1CCCN1CCOCC1	inactive
CC(=O)c1ccc(N2CCN(CC(O)COC(c3ccccc3)c3ccccc3)CC2)cc1 (stereo unspecified)	inactive
Cc1cccc(OCCn2cc(/C=N/NC(=O)c3ccncc3)c3ccccc32)c1	inactive
CCCCCC(=O)N/N=C(\C)c1ccccn1	inactive
CCCCC(=O)NC(c1ccc(Cl)cc1Cl)c1ccc2cccnc2c1O (stereo unspecified)	inactive
O=C(Cc1ccccc1)N/N=C/c1cc(Br)cc(Br)c1O	inactive
CCCCNCCCOc1cccc(Cl)c1Cl	inactive
Cc1ccc(SC2=C(N(C)C)C(=O)c3ccccc3C2=O)cc1	inactive
CCN(CC)CCCNc1nc2ccccc2c2nc(-c3ccncc3)nn12	25.1 µM (active)
Cc1ccccc1SCC(=O)N1CCN(c2ccc(C(F)(F)F)cn2)CC1	inactive
